Laboratory results: PubChem BioAssay (NCATS)
Records with an inconclusive call do not appear. Active and inactive are the calls of the source. Calls follow the shape of the dose curve; as a rule, active = well fitted curve in the direction sought with a large enough effect; inconclusive = small, poorly fitted or top-dose-only effect, or another doubt; inactive = no such curve, though single readings can be large; an effect the other way counts as inactive or inconclusive.

biological target: Rap guanine nucleotide exchange factor 4 (Homo sapiens) (UniProt Q8WZA2); experiment: Confirmatory qHTS for agonist of cAMP-regulated guanine nucleotide exchange factor 4 (EPAC2) (AID 1645884); conditions: EPAC2 GEF activity, Rap1B-BODIPY-GDP fluorescence; series mostly up to 154 µM; activation: at the top concentration;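 also: nucleotide exchange releases bodipy-GDP from Rap1 and this lowers its fluorescence; nearly all actives have a fitted effect of over 65% in size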
Sequence (Q8WZA2 whole entry, looked up): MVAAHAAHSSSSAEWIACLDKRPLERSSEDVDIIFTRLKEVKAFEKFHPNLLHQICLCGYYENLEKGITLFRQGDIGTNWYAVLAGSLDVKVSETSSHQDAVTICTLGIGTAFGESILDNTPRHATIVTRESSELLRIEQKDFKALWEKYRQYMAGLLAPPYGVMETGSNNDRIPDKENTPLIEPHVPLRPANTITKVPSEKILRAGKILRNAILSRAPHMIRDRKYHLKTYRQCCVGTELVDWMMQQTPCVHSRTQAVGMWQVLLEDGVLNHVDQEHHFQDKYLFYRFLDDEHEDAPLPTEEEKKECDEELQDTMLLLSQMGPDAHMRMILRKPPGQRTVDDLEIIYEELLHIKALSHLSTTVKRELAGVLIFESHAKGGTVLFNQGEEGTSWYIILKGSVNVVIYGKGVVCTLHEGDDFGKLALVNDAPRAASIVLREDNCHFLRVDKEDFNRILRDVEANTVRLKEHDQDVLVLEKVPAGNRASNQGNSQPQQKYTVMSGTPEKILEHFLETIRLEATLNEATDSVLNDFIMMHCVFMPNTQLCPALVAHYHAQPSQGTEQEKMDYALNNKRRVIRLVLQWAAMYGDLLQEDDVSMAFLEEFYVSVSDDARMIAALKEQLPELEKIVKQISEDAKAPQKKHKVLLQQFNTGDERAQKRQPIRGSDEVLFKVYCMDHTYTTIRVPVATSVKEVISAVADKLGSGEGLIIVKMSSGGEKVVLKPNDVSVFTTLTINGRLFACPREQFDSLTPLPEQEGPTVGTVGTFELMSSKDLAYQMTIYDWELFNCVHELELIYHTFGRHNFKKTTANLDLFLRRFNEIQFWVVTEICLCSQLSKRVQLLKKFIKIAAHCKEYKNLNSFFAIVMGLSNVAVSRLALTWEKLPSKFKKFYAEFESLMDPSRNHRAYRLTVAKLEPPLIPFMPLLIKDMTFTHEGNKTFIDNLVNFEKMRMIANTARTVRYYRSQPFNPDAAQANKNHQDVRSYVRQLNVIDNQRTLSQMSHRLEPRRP
% is scaled to controls: 0 for no effect and ±100 for the full control effect; potency is read from the fitted curve at half-maximal effect.

Compound | activation | Potency
CCN1CCN(c2ccc(S(=O)(=O)N3CCCCC3)cc2NC(=O)c2ccc([N+](=O)[O-])s2)CC1 | -10.8% (inactive) | 
Nc1ccc(N2CCCCC2)c2nonc12 | -6.41% [at 17.1 µM, percent relative to cAMP agonist control] (inactive) | 
O=CN(c1ccccc1)c1ccc2ccccc2c1 | 1.36% [at 17.1 µM, percent relative to cAMP agonist control] (inactive) | 
CCCN(CC(=O)Nc1ccccc1C)C(=O)C1CCN(c2ncnc3sc(C)c(C)c23)CC1 | 2.06% (inactive) | 
CC(=O)C1=CCC(c2ccccc2Cl)N(S(=O)(=O)c2ccc(C)cc2)C1 (configuration not stated) | 8.73% (inactive) | 
Cc1ccc(NS(=O)(=O)c2cccc(C(=O)OCC(=O)NCc3ccco3)c2)cc1 | -0.394% (inactive) | 
CCn1cc(CN2CCc3c([nH]c4ccccc34)C2c2cccc(OC)c2)c(C)n1 (configuration not stated) | -1.07% [at 17.1 µM, percent relative to cAMP agonist control] (inactive) | 
COc1ccccc1C(=O)Nc1nnc(SCc2cc(=O)c3ccccc3[nH]2)s1 | 7.54% [at 83.8 µM, percent relative to cAMP agonist control] (inactive) | 
Cc1ccc(S(=O)(=O)/N=C2\C=C(NS(=O)(=O)c3ccccc3)C(=O)c3ccccc32)c(C)c1 | 5.26% [at 17.1 µM, percent relative to cAMP agonist control] (inactive) | 
CC(C)=CCc1c(O)cc(O)c2c1O[C@H](c1ccccc1)CC2=O | -13.3% (inactive) | 
CC(C)=CCc1c(O)ccc2c1OC(c1ccc(O)c(O)c1)CC2=O (configuration not stated) | 0% (inactive) | 
O=C1/C(=C/c2ccc(O)c(O)c2)SC(=S)N1Nc1ccccc1 | 6.7% (inactive) | 
CCCC[C@H]1COCCS(=O)(=O)N1Cc1ccc(Br)cc1 | -15.8% (inactive) | 
Nc1nc(N)c(-c2cccc(C(F)(F)F)c2)c(Cc2cccc(C(F)(F)F)c2)n1 | -16.2% (inactive) | 
Cc1ccnc(NC(=O)C2CCN(S(=O)(=O)c3cccc(C(F)(F)F)c3)CC2)c1 | 2.84% (inactive) | 
Clc1cccc(-c2nc3ccc(Cl)cn3c2Cc2ccsc2)c1 | 4.78% (inactive) | 
CCCc1nc2ccc(C(=O)OC)cn2c1Cc1ccccc1C(F)(F)F | -14.1% (inactive) | 
CCC(=C(c1ccc(OC)cc1)c1ccc(OC)cc1)c1cn(CC(O)CN(CCO)CCO)c2ccccc12 (configuration not stated) | -2.29% (inactive) | 
CCOC(=O)c1ccc(NC(=O)c2c(N)n(Cc3ccccc3)c(=O)[nH]c2=O)cc1 | -0.418% (inactive) | 
O=c1cc(CN2CCN(S(=O)(=O)c3cccc(Cl)c3)CC2)c2ccc(O)cc2o1 | 0.108% (inactive) | 

Compound | activation | Potency
Cc1cc(NC(=O)CS(=O)(=O)c2cn(Cc3cccc(Br)c3)c3ccccc23)no1 | 9.83% (inactive) | 
CN1/C(=C/C=C/c2n(C)c3cc([N+](=O)[O-])c([N+](=O)[O-])cc3[n+]2C)C(C)(C)c2ccccc21 | -41.1% (inactive) | 
O=C(c1cc(C(F)(F)F)cc(C(F)(F)F)c1)N1CCC2(CCCN(c3ncccn3)C2)CC1 | -1.91% (inactive) | 
CCOc1cnc(-c2c(-c3ccccc3Cl)noc2C)o1 | -19.3% (inactive) | 
Cc1ccc(/C=C/C(=O)Nc2ccc([N+](=O)[O-])c(NC(=O)/C=C/c3ccc(C)o3)c2)o1 | 6% [at 17.1 µM, percent relative to cAMP agonist control] (inactive) | 
Cc1cc(C)c(Cn2cnc3ccccc32)c(C)c1 | 18.2% (inactive) | 
COc1ccc2sc(-c3ccc(SC)cc3)c(C#CC(C)(C)O)c2c1 | 19.4% (inactive) | 
O=c1c(O)c(-c2ccccc2)oc2ccc3occc3c12 | 8.6% (inactive) | 
COc1cc2nc(N3CCNCC3)nc(N)c2cc1OC |  | 100 µM (active)
O=C(Nc1ccccc1N1CCCCC1)c1cnccn1 | 0% [at 17.1 µM, percent relative to cAMP agonist control] (inactive) | 
CN(C)c1ncc2ncc(=O)n(Cc3cccs3)c2n1 | -1.81% (inactive) | 
CCOc1ccc2nc3cc(N=Nc4ccc(N)nc4N)ccc3c(N)c2c1 | 2.08% [at 17.1 µM, percent relative to cAMP agonist control] (inactive) | 
Oc1ccc(NCc2ccccc2OCc2ccccc2Cl)cc1 | 0.4% [at 83.8 µM, percent relative to cAMP agonist control] (inactive) | 
CCCCOC(=O)CCn1c(=S)oc2ccccc21 | 11.9% (inactive) | 
Cc1cc(C)c(OCC(=O)N(Cc2ccco2)Cc2ccco2)c(C)c1 | -8.62% [at 83.8 µM, percent relative to cAMP agonist control] (inactive) | 
CC(C)NC(=O)c1sc2nc(-c3cccs3)cc(-c3cccs3)c2c1N | 7.54% (inactive) | 
CC(C)=CCc1c2c(c3occ(-c4ccc(O)cc4)c(=O)c3c1O)C=CC(C)(C)O2 | -32.3% (inactive) | 
CCOC(=O)C1=C(C)N=c2s/c(=C/c3ccc(OCC(=O)O)cc3)c(=O)n2C1c1ccc(F)cc1 (configuration not stated) | -27.4% (inactive) | 
O=C1C(O)=C(O)C(=O)c2ccccc21 | 1.27% (inactive) | 
Nc1ccc(C(=O)N2CCN(S(=O)(=O)c3ccc(Cl)s3)CC2)cc1[N+](=O)[O-] | 17.1% (inactive) | 

biological target: Rap guanine nucleotide exchange factor 4 (Homo sapiens) (UniProt Q8WZA2); experiment: Confirmatory qHTS for antagonist of cAMP-regulated guanine nucleotide exchange factor 4 (EPAC2) (AID 1645885); conditions: EPAC2 Rap1B-BODIPY-GDP exchange fluorescence, biochemical; series mostly up to 12.7 µM; activity change, negative = inhibition: at the top concentration; also: nearly all actives have a fitted effect of over 25% in size

Compound | activity change, negative = inhibition | outcome | Potency
Nc1ccc(N2CCCCC2)c2nonc12 | -13.5% (inactive) |  | 
O=CN(c1ccccc1)c1ccc2ccccc2c1 | -9.91% (inactive) |  | 
Cc1ccc(NS(=O)(=O)c2cccc(C(=O)OCC(=O)NCc3ccco3)c2)cc1 | -7.3% [at 114 µM] (inactive) |  | 
CCn1cc(CN2CCc3c([nH]c4ccccc34)C2c2cccc(OC)c2)c(C)n1 (configuration not stated) | -8.31% (inactive) |  | 
COc1ccccc1C(=O)Nc1nnc(SCc2cc(=O)c3ccccc3[nH]2)s1 |  | inactive [at 12.7 µM] | 
CC(C)=CCc1c(O)cc(O)c2c1O[C@H](c1ccccc1)CC2=O |  |  | 39.3 µM (active)
O=C1/C(=C/c2ccc(O)c(O)c2)SC(=S)N1Nc1ccccc1 | 66.9% [at 114 µM] (inactive) |  | 
CCCC[C@H]1COCCS(=O)(=O)N1Cc1ccc(Br)cc1 |  | inactive; activator; fitted 11.9955 uM | 
Nc1nc(N)c(-c2cccc(C(F)(F)F)c2)c(Cc2cccc(C(F)(F)F)c2)n1 | 140% [at 114 µM] (inactive) |  | 
Cc1ccnc(NC(=O)C2CCN(S(=O)(=O)c3cccc(C(F)(F)F)c3)CC2)c1 |  | inactive | 
CCCc1nc2ccc(C(=O)OC)cn2c1Cc1ccccc1C(F)(F)F |  |  | 30.1 µM (active)
CN1/C(=C/C=C/c2n(C)c3cc([N+](=O)[O-])c([N+](=O)[O-])cc3[n+]2C)C(C)(C)c2ccccc21 |  |  | 42.6 µM (active)
O=C(c1cc(C(F)(F)F)cc(C(F)(F)F)c1)N1CCC2(CCCN(c3ncccn3)C2)CC1 |  |  | 44.1 µM (active)
Cc1ccc(/C=C/C(=O)Nc2ccc([N+](=O)[O-])c(NC(=O)/C=C/c3ccc(C)o3)c2)o1 | 4.91% (inactive) |  | 
COc1ccc2sc(-c3ccc(SC)cc3)c(C#CC(C)(C)O)c2c1 | -28.9% [at 114 µM] (inactive) |  | 
O=c1c(O)c(-c2ccccc2)oc2ccc3occc3c12 |  |  | 5.55 µM (active)
COc1cc2nc(N3CCNCC3)nc(N)c2cc1OC |  |  | 67.5 µM (active)
O=C(Nc1ccccc1N1CCCCC1)c1cnccn1 | -29.6% (inactive) |  | 
CN(C)c1ncc2ncc(=O)n(Cc3cccs3)c2n1 |  |  | 39.3 µM (active)
CCOc1ccc2nc3cc(N=Nc4ccc(N)nc4N)ccc3c(N)c2c1 | -9.08% (inactive) |  | 
Cc1cc(C)c(OCC(=O)N(Cc2ccco2)Cc2ccco2)c(C)c1 | -9.19% (inactive) |  | 
CC(C)=CCc1c2c(c3occ(-c4ccc(O)cc4)c(=O)c3c1O)C=CC(C)(C)O2 | -29.1% [at 114 µM] (inactive) |  | 
